OPRM1-OPRD1 ag = agonists of human mu-delta opioid receptor heterodimerization; actives 0.3% (n = 340,000); cells, OPRM1-OPRD1 heterodimerization, luminescence; activation, % at 9.3 µM; AID 504326; in the data active means activation above about 18%;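 further: 0% = vehicle-treated cells and 100% = reference agonist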
HTR5A ag ctr = activates human HTR5A in OPRM1-OPRD1 agonist counter-screen. P47898. HTR5A agonist assay, luminescence, cell-based. activation, % at 9.3 µM. actives 0.61% (n = 340,000). AID 504692; in the data active means activation mostly above about 9.5%, no sharp cut-off; inactive means mostly below about 7.6%;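 further: 0% = cells with vehicle only and 100% = reference agonist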
MOR-DOR inv ag = inverse agonist of human OPRM1-OPRD1 heterodimerization; P35372+P41143; cell-based MOR-DOR heterodimer luminescence, inverse agonism; inhibition, % at 9.3 µM; actives 0.21% (n = 340,000); AID 504357; in the data active means inhibition above about 22%, passing the limit was not always enough;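 further: 0% = cells with DMSO and 100% = wells without cells with DMSO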
HTR5A inv ctr = HTR5A inverse agonism, opioid heterodimer counter-screen; P47898; HTR5A cell line, luminescence; inhibition, % at 9.3 µM; actives 0.083% (n = 340,000); AID 504634; in the data active means inhibition mostly above about 23%, no sharp cut-off; inactive means mostly below about 18%;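 further: 0% = cells with DMSO and 100% = no-cell wells with DMSO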
* marks the source's active call; other numbers are inactive results. Rows were chosen to be rich in hits. Some 1.1% of all compounds tested hit in one or more screens of this group.

SMILES	OPRM1-OPRD1 ag	HTR5A ag ctr	MOR-DOR inv ag	HTR5A inv ctr
CC1CCCCC1NC(=S)Nc1cccc(S(=O)(=O)N(C)C)c1 (configuration not stated)	1.3	10.9*	-7.0	18.7
COc1ccc(C(=O)/C=C/C(=O)N(CC(=O)NC2CCCCC2)CC2CCCO2)c(O)c1 (configuration not stated)	-6.4	1.9	32.7*	-5.4
Cc1cc(C)c(S(=O)(=O)/N=C2/C=C(Sc3ncn[nH]3)C(=O)c3ccccc32)cc1C	19.7*	3.7	-102.2	-5.2
O=C(CN(c1ccccc1Cl)S(=O)(=O)c1ccccc1)NCc1ccccc1	-4.7	-1.7	15.3	-8.9
COc1ccc(C(=O)N/C(=C/c2cccnc2)C(=O)N2CCCCCC2)cc1OC	-1.3	8.8*	6.6	-33.2
CCOC(=O)/C=C/C(=O)Nc1ccc(S(=O)(=O)N(C)c2ccccc2)cc1	2.3	2.2	-16.4	-6.1
Fc1ccc(-n2cc(-c3ccccc3)c3c(NN4CCOCC4)ncnc32)cc1	-5.6	-17.1	33.6*	45.7*
Cc1ccc[n+](CC(=O)Nc2ccc([N+](=O)[O-])cc2)c1	-2.7	-3.4	12.9	11.5
COCCOC(=O)c1c(C)n(C)c2ccc(OC(=O)c3c(OC)cccc3OC)cc12	-1.6	10.7*	8.1	-40.0
O=C(N[C@@H](Cc1ccccc1)C(=O)OCc1ccccc1)c1nc[nH]c1C(=O)N1CCN(c2ccccc2)CC1	2.9	13.1*	-15.7	-31.9
Cc1noc(C)c1C(=O)NNc1ccc(C(C)C)cc1	-4.6	0.0	23.4	4.8
Cc1noc(C)c1Cc1ccc(O)cc1	-3.0	14.2*	17.3	-4.3
O=C(CN1C(=O)NC2(CCCC2)C1=O)N1CCN(S(=O)(=O)c2ccccc2[N+](=O)[O-])CC1	0.9	9.5*	-5.7	-7.3
CS(=O)(=O)c1ccc(C(=O)Nc2nc(-c3ccco3)c(-c3ccco3)s2)cc1	1.4	44.5*	-7.5	-108.9
Cc1cc2ccccc2n1CCNC(=O)COc1ccccc1	31.0*	1.0	-170.2	-27.6
O=C(CSc1ccc(Cl)cc1)NN=C1CCCCCC1	2.2	11.8*	-11.1	12.1
O=C(CCNS(=O)(=O)c1ccccc1F)N1CCN(C/C=C/c2ccccc2)CC1	-0.8	10.7	5.3	4.9
COc1ccc(-c2nc(NC(=O)c3ccc(OCC(=O)Nc4ccc(F)cc4)c(OC)c3)sc2C)cc1	19.3*	15.3*	-102.5	5.9
Cc1ccc(N)cc1NC(=O)CN1CCOCC1	-1.2	0.9	5.6	-3.4
CN(C(=O)c1cccc(NC(=O)c2cccs2)c1)c1ccccc1	-0.3	11.1*	1.5	12.2
C=CCn1c(N)c(C(=O)OC(C)CC)c2nc3ccccc3nc21 (configuration not stated)	-2.2	0.4	12.3	-32.6
Nc1nc(N)c2c(ccc3nccc32)[nH]1	-0.6	11.9*	2.6	-42.3
CCN1C(N(C)CCc2c[nH]c3ccccc23)=N[C@@H](c2cccc(C(F)(F)F)c2)C(C(=O)OC)=C1C	3.3	22.3*	-19.2	-65.5
CCOC(=O)N1CCN(C(=O)CCn2c(=S)[nH]c3ccccc3c2=O)CC1	-2.7	-3.2	14.1	1.5
CCOC(=O)C1(CCc2ccccc2)CCN(Cc2ccc(O)cc2)CC1	6.8	-0.8	-35.1	2.2
SMILES	OPRM1-OPRD1 ag	HTR5A ag ctr	MOR-DOR inv ag	HTR5A inv ctr
COc1ccc(-n2c(SCC(=O)C(C)(C)C)nc3c(sc(=S)n3-c3ccccc3)c2=O)c(OC)c1	-2.4	0.5	10.7	-1.9
CCCCS(=O)(=O)/C=C\C=C/S(=O)(=O)CCCC	-7.4	2.5	37.0*	-6.5
Cc1cccc(Cl)c1NC(=S)NN	-1.6	13.2*	8.2	9.0
O=C(COC(=O)Cc1n[nH]c(=O)c2ccccc12)Nc1c(Cl)cccc1C(F)(F)F	0.5	0.5	-3.1	-1.3
CCOC(=O)C1=C(COC(=O)/C=C/c2ccc(OC)cc2)NC(=O)NC1C (configuration not stated)	-3.5	2.4	18.2	-5.8
CN(C)c1ccc(C(=O)/C=C/c2cccnc2)cc1	-2.7	9.2*	13.3	-34.5
Cc1ccc(C(=O)N/C(=C/c2cccs2)C(=O)NCCc2c[nH]c3ccccc23)cc1	-1.4	14.2*	7.6	-24.1
Oc1[nH]c2ccccc2c1N=Nc1ccccc1	-1.0	1.2	5.2	-3.6
COc1ccc(OCC(O)Cn2c(N3CCCCC3)nc3c2c(=O)n(C)c(=O)n3C)cc1 (configuration not stated)	-2.0	-2.0	9.3	7.3
Cc1ccc(OC(C)C(=O)Nc2ccc(F)cc2)c([N+](=O)[O-])n1 (configuration not stated)	-5.0	-2.9	18.7	-0.9
CCOC(=O)c1sc(NC(=O)CN(CC(C)C)CC(C)C)c(C(=O)OCC)c1C	0.4	13.5*	-2.3	-34.2
